Compounds with a hit are over-represented: about 3.6% of the library has one in this group of screens.
BoNT A protease – BoNT A light chain protease inhibition. multiplex microsphere protease substrate cleavage, flow cytometry. inhibition, % at 10 µM. actives 0.17% (n = 360,000). AID 588499
MazEF act – activators of E. coli MazEF toxin-antitoxin RNase. P0AE70. FAM/BHQ RNA-DNA oligo cleavage fluorescence, 5 h. activation, % at 20 µM. actives 0.32% (n = 350,000). AID 504720; in the data active = activation above about 50%
BoNT F protease – inhibitors of Botulinum neurotoxin F light chain protease; Multiplex microsphere protease cleavage assay, flow cytometry; inhibition, % at 10 µM; actives 0.22% (n = 360,000); AID 588497; in the data active = inhibition above about 35%, passing the limit was not always enough; inconclusive = no clear call, values can overlap the other calls
Autofluor counter – counter-screen for toxin protease inhibitors: compound fluorescence | compound autofluorescence counterscreen, microsphere flow cytometry; stronger effect = higher value | fluorescence intensity (concentration not given with the values) | actives 3.1% (n = 360,000); in the data active = fluorescence intensity above about 16000; inconclusive = no clear call, values can overlap the other calls
Anthrax LF prot – anthrax lethal factor protease inhibition; P15917; multiplex microsphere protease cleavage assay, LF; inhibition, % at 10 µM; actives 0.12% (n = 360,000)
Target sequence (P15917 whole entry, looked up): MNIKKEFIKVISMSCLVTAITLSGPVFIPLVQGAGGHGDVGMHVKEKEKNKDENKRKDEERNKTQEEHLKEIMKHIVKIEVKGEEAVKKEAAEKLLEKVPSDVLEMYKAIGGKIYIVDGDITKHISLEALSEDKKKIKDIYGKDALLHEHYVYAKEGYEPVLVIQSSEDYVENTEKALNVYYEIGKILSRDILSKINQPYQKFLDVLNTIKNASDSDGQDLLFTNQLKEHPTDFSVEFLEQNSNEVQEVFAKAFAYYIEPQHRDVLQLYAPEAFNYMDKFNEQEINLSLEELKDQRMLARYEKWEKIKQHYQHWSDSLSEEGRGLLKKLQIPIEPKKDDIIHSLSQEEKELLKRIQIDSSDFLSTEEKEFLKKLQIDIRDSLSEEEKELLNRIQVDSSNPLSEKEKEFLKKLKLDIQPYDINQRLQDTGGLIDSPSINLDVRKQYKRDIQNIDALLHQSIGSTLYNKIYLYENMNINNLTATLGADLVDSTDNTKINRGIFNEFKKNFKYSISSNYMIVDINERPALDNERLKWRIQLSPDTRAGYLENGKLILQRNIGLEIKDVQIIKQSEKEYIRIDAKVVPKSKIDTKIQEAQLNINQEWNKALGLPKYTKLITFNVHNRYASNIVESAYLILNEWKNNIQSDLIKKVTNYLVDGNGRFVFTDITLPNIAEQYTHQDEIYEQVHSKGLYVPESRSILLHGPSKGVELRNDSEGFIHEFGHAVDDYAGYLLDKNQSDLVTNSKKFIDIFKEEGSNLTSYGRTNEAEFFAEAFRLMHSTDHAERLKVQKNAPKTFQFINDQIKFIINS
Hits are given with their value. Cut-off read from the data, not from the text of the source, unless noted: active = inhibition above about 30%; inconclusive = no clear call, values can overlap the other calls; inactive = below that.

`COc1cccc(C#Cc2c(C=O)n(C)c3ccccc23)c1` gave BoNT A protease 36.3, MazEF act inactive, BoNT F protease inactive, Autofluor counter inactive and Anthrax LF prot 37.1.
Screening CCN(CC)c1ccc(/C=N/N2CCN(Cc3ccc(Cl)cc3)CC2)c(O)c1 returned BoNT A protease inactive, MazEF act inactive, BoNT F protease inactive, Autofluor counter inactive and Anthrax LF prot inactive.
For COc1ccc(CN(C)C(=O)c2cccc(Oc3ccccc3)c2)c(OC)c1OC the results were BoNT A protease inactive, MazEF act 55, BoNT F protease inactive, Autofluor counter inactive and Anthrax LF prot inactive.
`CCOC(=O)N1CCC(NC(=O)c2oc3c(c2C)-c2[nH]ncc2CC3)CC1` gave BoNT A protease inconclusive, MazEF act inactive, BoNT F protease inactive, Autofluor counter 20954 and Anthrax LF prot inactive.
`CC1CC(=O)c2cnc(N3CCOCC3)nc2C1` (centres undefined) gave BoNT A protease inactive, MazEF act inactive, BoNT F protease inactive, Autofluor counter inactive and Anthrax LF prot inactive.
Cc1nn(CC(=O)O)c(C)c1Cl was read as BoNT A protease inactive, MazEF act inactive, BoNT F protease inactive, Autofluor counter inactive and Anthrax LF prot inactive.
`CSCCC1NC2(C(=O)Nc3c(C)cc(Cl)cc32)[C@@H]2C(=O)N(C3CCCC3)C(=O)[C@H]12` (some centres undefined) gave BoNT A protease inconclusive, MazEF act inactive, BoNT F protease inactive, Autofluor counter 23955 and Anthrax LF prot inactive.
Screening CCOC(=O)N1CCC(NC(=O)c2cc(S(=O)(=O)N3CCOCC3)ccc2F)CC1 returned BoNT A protease inactive, MazEF act inactive, BoNT F protease inactive, Autofluor counter 20906 and Anthrax LF prot inactive.
Screening Cc1cc(C(=O)CSc2nnc(N)s2)c(C)n1CCc1ccc(Cl)cc1 returned BoNT A protease inconclusive, MazEF act inactive, BoNT F protease inactive, Autofluor counter 22078 and Anthrax LF prot inactive.
Screening COc1ccccc1C(=O)NCC(=O)NNC(=O)c1cccs1 returned BoNT A protease inactive, MazEF act inactive, BoNT F protease inactive, Autofluor counter inactive and Anthrax LF prot inactive.
CCOC(=O)Cn1nc(C)n(-c2ccc(C)cc2)c1=O was read as BoNT A protease inactive, MazEF act inactive, BoNT F protease inactive, Autofluor counter 22478 and Anthrax LF prot inactive.
`c1ccc2sc(NC3=NCN(C4CCCCC4)CN3)nc2c1` gave BoNT A protease inactive, MazEF act inactive, BoNT F protease inactive, Autofluor counter inactive and Anthrax LF prot inactive.
CCCCOC(=O)n1c(SCC(=O)N(C)C)nc2ccccc21 was read as BoNT A protease inactive, MazEF act inactive, BoNT F protease inactive, Autofluor counter 20862 and Anthrax LF prot inactive.
O=C(O)CC(Cn1[nH]nnc1=S)c1ccccc1 (centres undefined) was read as BoNT A protease inconclusive, MazEF act inactive, BoNT F protease inactive, Autofluor counter 22296 and Anthrax LF prot inactive.
COCCCNC(=O)C1c2ccccc2Oc2ccccc21 was read as BoNT A protease inactive, MazEF act inactive, BoNT F protease 42, Autofluor counter inactive and Anthrax LF prot inactive.
For Cc1ccc(N(C(=O)Cn2nnc(-c3ccc(F)cc3)n2)C(CC(C)C)C(=O)NCC2CCCO2)cc1 (centres undefined) the results were BoNT A protease inactive, MazEF act inactive, BoNT F protease inactive, Autofluor counter 23138 and Anthrax LF prot inactive.
`CCN(c1ccc(C)c(C)c1)S(=O)(=O)c1ccc2c(c1)CCN2C(=O)CCC(=O)O` gave BoNT A protease inactive, MazEF act inactive, BoNT F protease inactive, Autofluor counter inactive and Anthrax LF prot inactive.
Screening COc1cccc(-n2nnc3c(=O)n(CC(=O)NC4CCCC4)cnc32)c1 returned BoNT A protease inactive, MazEF act inactive, BoNT F protease inactive, Autofluor counter 20217 and Anthrax LF prot inactive.
`CN(CC(=O)Nc1ccncc1)S(=O)(=O)c1ccc(Br)cc1` gave BoNT A protease inactive, MazEF act inactive, BoNT F protease inactive, Autofluor counter inactive and Anthrax LF prot inactive.
`CCNC(=S)NNC(=O)c1cc(CC(C)C)nc2ccccc12` gave BoNT A protease inconclusive, MazEF act inactive, BoNT F protease inactive, Autofluor counter 22680 and Anthrax LF prot inactive.
COc1ccc(N(CC(=O)N2CCc3ccccc32)S(=O)(=O)c2c(C)n[nH]c2C)cc1 was read as BoNT A protease inconclusive, MazEF act inactive, BoNT F protease inactive, Autofluor counter 17257 and Anthrax LF prot inactive.
Screening CC1(C)CC(=O)c2cc(C(=O)O)c(=O)n(-c3ccccc3)c2C1 returned BoNT A protease inactive, MazEF act inactive, BoNT F protease inactive, Autofluor counter inactive and Anthrax LF prot inactive.
COc1ccc(NC(=O)CN(C2CCCCC2)S(C)(=O)=O)cc1Cl was read as BoNT A protease inactive, MazEF act inactive, BoNT F protease inactive, Autofluor counter 21935 and Anthrax LF prot inactive.
CN(Cc1ccccc1)Cc1nc2c(c(=O)n(C)c(=O)n2C)n1Cc1ccc(F)cc1 was read as BoNT A protease inactive, MazEF act inactive, BoNT F protease inactive, Autofluor counter 23112 and Anthrax LF prot inactive.
Screening Cc1nnc(-c2cccc(Br)c2)c2cn(-c3ccccc3)nc12 returned BoNT A protease inactive, MazEF act inactive, BoNT F protease inactive, Autofluor counter 32979 and Anthrax LF prot inactive.
CCOC(=O)N1CCN(C(=O)c2ccccc2NC(=O)c2ccc(OC)cc2)CC1 was read as BoNT A protease inactive, MazEF act inactive, BoNT F protease inactive, Autofluor counter 23728 and Anthrax LF prot inactive.
CCOC(=O)c1c(C)[nH]c(C(=O)OCc2ccccc2)c1C was read as BoNT A protease inactive, MazEF act inactive, BoNT F protease inactive, Autofluor counter inactive and Anthrax LF prot inactive.
COc1ccc(-n2c(SCC(=O)NC3CCCCC3)nc3ccsc3c2=O)cc1 was read as BoNT A protease inconclusive, MazEF act inactive, BoNT F protease inactive, Autofluor counter 21037 and Anthrax LF prot inactive.
COC(=O)Cn1c2ccccc2c2nc3ccccc3nc21 was read as BoNT A protease inactive, MazEF act inactive, BoNT F protease inconclusive, Autofluor counter inactive and Anthrax LF prot inactive.
COC(=O)N1CCCc2cc(C)ccc21 was read as BoNT A protease inactive, MazEF act inactive, BoNT F protease inactive, Autofluor counter inactive and Anthrax LF prot inactive.
`N/C(=N\OC(=O)c1cccc2ccccc12)c1cccc([N+](=O)[O-])c1` gave BoNT A protease inactive, MazEF act 55, BoNT F protease inactive, Autofluor counter 16600 and Anthrax LF prot inactive.
`O=C(NCCOC(=O)c1ccccc1)c1ccccc1` gave BoNT A protease inactive, MazEF act inactive, BoNT F protease inactive, Autofluor counter inactive and Anthrax LF prot inactive.
`Cc1nc2c(C(=O)N3CCC4(CC3)OCCO4)cnn2c(C)c1Cc1cccc(Cl)c1` gave BoNT A protease inactive, MazEF act inactive, BoNT F protease inactive, Autofluor counter inactive and Anthrax LF prot inactive.
For CC(=O)Nc1ccc(-c2ccnc3c2CC(C(=O)NCc2ccco2)O3)cc1 (centres undefined) the results were BoNT A protease inactive, BoNT F protease inactive, Autofluor counter inactive and Anthrax LF prot inactive.
Screening CC(C)NC(=S)N/N=C/c1c[nH]c2ccccc12 returned BoNT A protease inactive, MazEF act inactive, BoNT F protease inactive, Autofluor counter inactive and Anthrax LF prot inactive.
Screening CC(C)CNC(=O)c1ccccc1NC(=O)CN(c1ccc2c(c1)OCCO2)S(C)(=O)=O returned BoNT A protease inactive, MazEF act inactive, BoNT F protease inactive, Autofluor counter inactive and Anthrax LF prot inactive.

Source: PubChem BioAssay (several laboratories)
